{
  "source": "PubChem BioAssay",
  "key": {"[1]": {"assay": "inhibition of Brca1/Bard1 split-luciferase complementation, confirmation, counter-screen for Mdm2/MdmX interaction inhibitor project, luminescence, single concentration (AID 504668)", "conditions": "Brca1/Bard1 bimolecular luciferase complementation counterscreen, at 8 µM, hits give high values"}, "[2]": {"assay": "Apaf-1 inhibitors, single-dose retest, confirmation, biochemical, fluorescence, DEVD-Rh110, 20 µM (AID 504614;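 active means mean inhibition of at least 40% at 20 µM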;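 further: plate controls were DMSO wells for no effect and DEVD-CHO caspase inhibitor control wells for full effect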)", "conditions": "reconstituted apoptosome, caspase-3 DEVD-Rh110 fluorescence; at 20 µM; hits give high values"}, "[3]": {"assay": "Rh110 fluorescence interference by putative Apaf-1 inhibitors, confirmation, artefact control for Apaf-1 inhibitor project, biochemical, 20 µM (AID 504615;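 active means signal rise of 40% or more at 20 µM, treated as a fluorescence artifact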)", "conditions": "quenched caspase reaction, at 20 µM, hits give high values"}, "[4]": {"assay": "fluorescence interference of Apaf-1 inhibitor hits, dose response, artefact control for Apaf-1 inhibitor project (AID 588538)", "conditions": "fluorescence interference counterscreen, Apaf-1 assay format"}, "[5]": {"biological_target": "COP9 signalosome complex subunit 5 (Homo sapiens) (UniProt Q92905)", "sequence (Q92905 whole entry, looked up, one chain of several)": "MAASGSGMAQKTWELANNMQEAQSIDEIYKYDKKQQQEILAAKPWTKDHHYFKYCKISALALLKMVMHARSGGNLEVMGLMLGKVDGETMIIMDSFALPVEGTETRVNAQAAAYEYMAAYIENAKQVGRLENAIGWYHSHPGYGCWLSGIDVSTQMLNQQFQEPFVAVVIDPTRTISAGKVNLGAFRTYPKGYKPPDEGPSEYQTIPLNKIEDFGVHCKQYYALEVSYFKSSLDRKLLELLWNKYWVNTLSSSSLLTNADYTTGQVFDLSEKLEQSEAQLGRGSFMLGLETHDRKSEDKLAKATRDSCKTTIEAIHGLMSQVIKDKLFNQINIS", "assay": "Csn5 deneddylation inhibitors, confirmation, biochemical, fluorescence polarization, single concentration, SCF-Nedd8OG substrate (AID 720654; in the data active means inhibition above about 50%;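 further: 0% = DMSO with enzyme and 100% = no enzyme wells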)", "conditions": "Csn5 deneddylation of SCF-Nedd8OG, 90 min, at 16.6 µM, hits give high values"}, "[6]": {"biological_target": "72 kDa type IV collagenase (Homo sapiens) (UniProt P08253)", "sequence (P08253 whole entry, looked up)": "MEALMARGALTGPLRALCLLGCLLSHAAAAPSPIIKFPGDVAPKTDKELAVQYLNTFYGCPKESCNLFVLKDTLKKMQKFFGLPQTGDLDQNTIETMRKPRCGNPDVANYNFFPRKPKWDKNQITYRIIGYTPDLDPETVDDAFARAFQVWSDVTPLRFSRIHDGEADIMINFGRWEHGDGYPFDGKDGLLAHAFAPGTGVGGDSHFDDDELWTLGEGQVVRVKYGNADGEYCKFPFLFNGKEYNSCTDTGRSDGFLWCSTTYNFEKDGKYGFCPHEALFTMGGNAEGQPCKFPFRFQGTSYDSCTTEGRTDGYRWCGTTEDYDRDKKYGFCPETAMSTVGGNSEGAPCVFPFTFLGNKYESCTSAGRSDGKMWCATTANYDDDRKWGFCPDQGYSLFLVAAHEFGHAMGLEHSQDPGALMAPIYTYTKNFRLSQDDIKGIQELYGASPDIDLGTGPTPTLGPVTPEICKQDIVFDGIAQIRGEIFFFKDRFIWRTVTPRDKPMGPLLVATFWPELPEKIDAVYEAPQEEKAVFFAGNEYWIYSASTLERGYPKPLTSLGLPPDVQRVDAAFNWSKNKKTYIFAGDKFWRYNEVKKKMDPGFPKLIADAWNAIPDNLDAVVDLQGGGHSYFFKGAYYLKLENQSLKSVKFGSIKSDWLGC", "assay": "MMP-2 protease inhibition counter-screen, confirmation, counter-screen for CSN deneddylation inhibitor project, biochemical, fluorescence, single concentration (AID 720655;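 active means corrected plate-normalized z-score of 5 or more, or -5 or less, or inhibition of 15% or more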;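 further: plate controls were DMSO wells with enzyme for no effect and buffer wells lacking MMP-2 for full effect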)", "conditions": "recombinant MMP-2, FRET substrate fluorescence, 60 min; at 16.6 µM"}, "Prothrombin (Bos taurus)": {"biological_target": "Prothrombin (Bos taurus) (UniProt P00735)", "sequence (P00735 whole entry, looked up)": "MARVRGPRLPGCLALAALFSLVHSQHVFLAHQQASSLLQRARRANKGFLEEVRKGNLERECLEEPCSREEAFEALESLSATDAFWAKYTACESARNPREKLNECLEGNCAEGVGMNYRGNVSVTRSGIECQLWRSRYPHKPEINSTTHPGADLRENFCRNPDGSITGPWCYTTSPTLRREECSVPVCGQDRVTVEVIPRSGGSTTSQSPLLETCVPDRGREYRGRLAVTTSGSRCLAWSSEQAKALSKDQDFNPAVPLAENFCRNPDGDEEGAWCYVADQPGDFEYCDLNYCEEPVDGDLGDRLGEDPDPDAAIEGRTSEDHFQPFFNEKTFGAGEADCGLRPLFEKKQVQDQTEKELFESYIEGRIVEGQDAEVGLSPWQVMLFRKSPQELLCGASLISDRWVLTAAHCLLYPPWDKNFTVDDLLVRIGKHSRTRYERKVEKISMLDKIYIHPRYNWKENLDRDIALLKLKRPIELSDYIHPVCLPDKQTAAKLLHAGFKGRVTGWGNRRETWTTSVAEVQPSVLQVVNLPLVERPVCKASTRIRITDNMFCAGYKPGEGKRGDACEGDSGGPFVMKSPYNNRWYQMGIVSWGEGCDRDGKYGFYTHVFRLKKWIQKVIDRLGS", "assay": "bovine thrombin inhibition counter-screen, confirmation, counter-screen for CSN deneddylation inhibitor project, biochemical, fluorescence polarization, single concentration (AID 720656;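 active means inhibition at or above a set limit, with a fluorescence interference ratio between 0.5 and a set maximum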)", "conditions": "bovine thrombin cleavage of Ub4-pepOG, at 16.6 µM, hits give high values"}},
  "note": "Values without a mark were called inactive. This is one part of the list. Calls of active or inactive are those of the source. Unless noted, how the calls were made is not given here.",
  "data": [
    {"molecule": "O=C(CCCN1C(=O)/C(=C\\c2ccccc2)SC1=S)Nc1ccc(O)cc1", "values": [
      {"measurement": "inhibition", "setting": "[1]", "result": "33.2% (active)"}
    ]},
    {"molecule": "COc1ccc(/C=C2/SC(=S)N(CCCC(=O)Nc3cccc(O)c3)C2=O)cc1", "values": [
      {"measurement": "inhibition", "setting": "[1]", "result": "28.6% (active)"}
    ]},
    {"molecule": "Nc1nc(Cl)nc2c1ncn2C1CC(O)C(CO)O1", "note": "(stereo unspecified)", "values": [
      {"measurement": "inhibition", "setting": "[1]", "result": "25.6% (active)"}
    ]},
    {"molecule": "O=c1c2ccccc2nc(-c2ccc(Cl)c(Cl)c2)n1O", "values": [
      {"measurement": "inhibition", "setting": "[1]", "result": "26.8% (active)"}
    ]},
    {"molecule": "COc1cccc(CNc2ncnc3ccc(-c4c(C)noc4C)cc23)c1", "values": [
      {"measurement": "inhibition", "setting": "[1]", "result": "31% (active)"}
    ]},
    {"molecule": "O=C(CN1C(=O)/C(=C/c2ccccc2)SC1=S)N1CCN(CCc2ccccn2)CC1", "values": [
      {"measurement": "inhibition", "setting": "[1]", "result": "24.3% (active)"}
    ]},
    {"molecule": "COc1ccc(C(C)=O)cc1CSc1nnc(-c2ccc(Cl)cc2)n1-c1ccccc1", "values": [
      {"measurement": "inhibition", "setting": "[1]", "result": "25.6% (active)"}
    ]},
    {"molecule": "CC(C)CC[n+]1ccn(C2=C([O-])c3ccccc3C(=O)/C2=N\\S(=O)(=O)c2ccccc2)c1", "values": [
      {"measurement": "inhibition", "setting": "[2]", "result": "62.6% (active)"},
      {"measurement": "activation (fluorescence interference)", "setting": "[3]", "result": 5.73, "unit": "%"},
      {"measurement": "IC50", "setting": "[4]", "result": "> 100", "unit": "µM"}
    ]},
    {"molecule": "O=C(Nc1nc(-c2ccccn2)cs1)c1ccc(Cl)s1", "values": [
      {"measurement": "inhibition", "setting": "[1]", "result": "24.4% (active)"}
    ]},
    {"molecule": "Cc1ccc(N=C2NC(=O)/C(=C/C=C/c3ccco3)S2)cc1C", "values": [
      {"measurement": "inhibition", "setting": "[2]", "result": 26.1, "unit": "%"},
      {"measurement": "activation (fluorescence interference)", "setting": "[3]", "result": 20.6, "unit": "%"},
      {"measurement": "inhibition", "setting": "[5]", "result": 25.6, "unit": "%"},
      {"measurement": "inhibition", "setting": "[6]", "result": 13.5, "unit": "%"},
      {"measurement": "inhibition", "setting": "Prothrombin (Bos taurus)", "result": 7.38, "unit": "%"}
    ]},
    {"molecule": "Cc1cccc(/C=N/NC(=O)Cc2ccc(Cl)cc2)c1O", "values": [
      {"measurement": "inhibition", "setting": "[1]", "result": "29.9% (active)"}
    ]},
    {"molecule": "O=C(CCl)N1N=C(c2ccco2)CC1c1ccco1", "note": "(stereo unspecified)", "values": [
      {"measurement": "inhibition", "setting": "[1]", "result": "31.2% (active)"}
    ]},
    {"molecule": "O=C(NCc1cccnc1)c1c(O)c2cccc3c2n(c1=O)CCC3", "values": [
      {"measurement": "inhibition", "setting": "[1]", "result": "31.4% (active)"}
    ]},
    {"molecule": "CN(Cc1ccccc1)C(=O)c1ccc(NC(=O)C2CCN(C(=O)OC(C)(C)C)CC2)cc1", "values": [
      {"measurement": "inhibition", "setting": "[1]", "result": "31.6% (active)"}
    ]},
    {"molecule": "O=C(CCl)Nc1cccc(S(=O)(=O)NC2=NCCCCC2)c1", "values": [
      {"measurement": "inhibition", "setting": "[1]", "result": "35.8% (active)"}
    ]},
    {"molecule": "Oc1c(CN2CCCC2)cc(COCc2ccccc2)c2cccnc12", "values": [
      {"measurement": "inhibition", "setting": "[1]", "result": "32.2% (active)"}
    ]},
    {"molecule": "CCCCN1/C(=C/c2ccc3ccccc3[n+]2CC)Sc2ccccc21", "values": [
      {"measurement": "inhibition", "setting": "[1]", "result": "32.5% (active)"}
    ]},
    {"molecule": "Cc1cc(C(=O)Nc2ccc(Cl)cc2)c(C)n1-c1ccccc1", "values": [
      {"measurement": "inhibition", "setting": "[1]", "result": "30.6% (active)"}
    ]},
    {"molecule": "COc1ccc(C(NC(C)=O)c2cc(Cl)c3cccnc3c2O)cc1", "note": "(stereo unspecified)", "values": [
      {"measurement": "inhibition", "setting": "[1]", "result": "29.3% (active)"}
    ]},
    {"molecule": "CCCCNc1c(-c2ccc(OC)c(SC3CCCCC3)c2)nc2ccc(C)cn12", "values": [
      {"measurement": "inhibition", "setting": "[1]", "result": "28.6% (active)"}
    ]},
    {"molecule": "COc1ccc(-n2c(C)c([N+](=O)[O-])c3ccc(O)c(CN4CCCCC4)c32)cc1", "values": [
      {"measurement": "inhibition", "setting": "[1]", "result": "28.9% (active)"}
    ]},
    {"molecule": "O=C(CCl)Nc1cccc(S(=O)(=O)N2CCCCCC2)c1", "values": [
      {"measurement": "inhibition", "setting": "[1]", "result": "24% (active)"}
    ]},
    {"molecule": "CN(CC(=O)Nc1ccccc1Cl)C(=O)COC(=O)c1nc(Cl)c(Cl)c(Cl)c1Cl", "values": [
      {"measurement": "inhibition", "setting": "[1]", "result": "30.8% (active)"}
    ]},
    {"molecule": "CCC(C)Nc1nc(-c2ccccn2)nc2ccccc12", "note": "(stereo unspecified)", "values": [
      {"measurement": "inhibition", "setting": "[1]", "result": "29.2% (active)"}
    ]},
    {"molecule": "O=C(CSc1nnnn1-c1ccccc1)Nc1nsc(-c2ccccc2)n1", "values": [
      {"measurement": "inhibition", "setting": "[1]", "result": "27.7% (active)"}
    ]},
    {"molecule": "CCCCCCCCCC(=O)N[C@@H]1c2cc(OC)c(OC)cc2C[C@H]1OCc1ccccc1", "values": [
      {"measurement": "inhibition", "setting": "[1]", "result": "35.8% (active)"}
    ]},
    {"molecule": "Cc1ccc2c(C)nc(Nc3nc(CSc4nc5ccccc5[nH]4)cc(=O)[nH]3)nc2c1", "values": [
      {"measurement": "inhibition", "setting": "[1]", "result": "32.5% (active)"}
    ]},
    {"molecule": "Cc1cc(Br)cc(/C=N/NC(=O)c2ccc3c(c2)OCO3)c1O", "values": [
      {"measurement": "inhibition", "setting": "[1]", "result": "33% (active)"}
    ]},
    {"molecule": "COC(=O)c1cccc(C23CC4(C2)[C@H](CN(Cc2ccc(C(F)(F)F)cc2)[C@@H]4c2ccccc2)C3c2ccc(C(F)(F)F)cc2)c1", "note": "(stereo partly specified)", "values": [
      {"measurement": "inhibition", "setting": "[1]", "result": "23.6% (active)"}
    ]},
    {"molecule": "CSc1nc2nccc(/C=C\\c3ccccc3)n2n1", "values": [
      {"measurement": "inhibition", "setting": "[1]", "result": "23.7% (active)"}
    ]},
    {"molecule": "O=C(Nc1ccc(Cl)c([N+](=O)[O-])c1)C(Sc1ccccc1)c1ccccc1", "note": "(stereo unspecified)", "values": [
      {"measurement": "inhibition", "setting": "[1]", "result": "24.1% (active)"}
    ]},
    {"molecule": "O=C(CCN1C(=O)/C(=C/c2ccccc2F)SC1=S)NCCc1ccc(O)cc1", "values": [
      {"measurement": "inhibition", "setting": "[1]", "result": "33% (active)"}
    ]},
    {"molecule": "COc1ccc(C(=O)C(CN2CCOCC2)c2ccccc2)cc1", "note": "(stereo unspecified)", "values": [
      {"measurement": "inhibition", "setting": "[1]", "result": "27.4% (active)"}
    ]},
    {"molecule": "COc1ccc(C(=O)C(CCCCC(CN(C)C)C(=O)c2ccc(OC)cc2)CN(C)C)cc1", "note": "(stereo unspecified)", "values": [
      {"measurement": "inhibition", "setting": "[1]", "result": "30.7% (active)"}
    ]},
    {"molecule": "Cc1ccc2nc(-c3ccccn3)c(Nc3ccccc3C)n2c1", "values": [
      {"measurement": "inhibition", "setting": "[1]", "result": "35.8% (active)"}
    ]}
  ]
}
